Among the data in PubChem BioAssay (Tox21) are outcome and Potency values, retold here.

Test [1] is described as follows: qHTS assay to test for compound auto fluorescence at 535 nm (green) in HEK293 cells (AID 720680). For orientation: Quantitative high-throughput screening tests each substance at several concentrations.
Test [2] can be described thus: qHTS assay to test for compound auto fluorescence at 460 nm (blue) in HEK293 cell free culture (AID 720681). A digest of the protocol: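 Blue fluorescence (Ex 405/Em 460 nm, triamterene-equivalent) was read immediately after pin transfer of compound or DMSO into medium (DMEM, 10% FBS) without cells.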
Test [3] is described as follows: qHTS assay to test for compound auto fluorescence at 535 nm (green) in HEK293 cell free culture (AID 720682). The method in brief:
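No cells present: wells hold DMEM supplemented with 10% FBS, into which compound or vehicle is pinned. Green emission is then recorded (485 nm excitation, 535 nm emission) and scaled to fluorescein.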

Test [4] in a line: qHTS assay to test for compound auto fluorescence at 590 nm (red) in HEK293 cell free culture (AID 720683). A digest of the protocol:
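Red-channel autofluorescence of compounds in culture medium (DMEM, 10% FBS), no cells, measured at 540/590 nm. Rose Bengal sodium is the reference fluorophore for equivalence.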

Test [5] is described as follows: qHTS assay to test for compound auto fluorescence at 590 nm (red) in HepG2 cell free culture (AID 720684). The method in brief:
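No cells present: MEM + 10% FBS only. Compound pinned in, red label read (540/590 nm). Activity = fluorescence equivalent to Rose Bengal sodium.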

A short description of test [6]: qHTS assay to test for compound auto fluorescence at 460 nm (blue) in HepG2 cell free culture (AID 720685). The method in brief: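 Cell-free plates of MEM plus 10% FBS received 23 nL compound or DMSO vehicle; blue-channel (405/460 nm) intensity scored against triamterene as reference fluorophore.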
Test [7] can be described thus: qHTS assay to test for compound auto fluorescence at 535 nm (green) in HepG2 cell free culture (AID 720686).
Test [8] is described as follows: qHTS assay to test for compound auto fluorescence at 460 nm (blue) in HepG2 cells (AID 720687). The method in brief:
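Blue-channel autofluorescence (Ex/Em 405/460 nm, triamterene-equivalent) was measured after 1 hr compound exposure at 37 C, 5% CO2. Cells were HepG2, plated overnight at 37 C in MEM plus 10% FBS.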

Test [9] has as its target Glucocorticoid receptor (Homo sapiens) (UniProt P04150). Put plainly: qHTS assay to identify small molecule agonists of the glucocorticoid receptor (GR) signaling pathway (AID 720691; active = well fitted activation curve with a large enough effect in the signal ratio in the repeat runs, not every such curve was filed as active; the % refers to the signal ratio; note: potency is the fitted concentration of half-maximal effect). The method in brief: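 Agonist-mode qHTS in HeLa cells stably expressing a glucocorticoid-response-element beta-lactamase reporter. Fluorescence intensity read with FRET substrate (2 h, room temperature) after 18 h compound treatment at 37 C.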

Test [10] shares this target. Briefly: qHTS assay to identify small molecule antagonists of the glucocorticoid receptor (GR) signaling pathway (AID 720692; active = well fitted inhibition curve with a large enough effect in the signal ratio in the repeat runs, not every such curve was filed as active; the % refers to the signal ratio). A digest of the protocol:
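Inhibition of dexamethasone-driven (5 nM final) beta-lactamase expression was measured in GRE-reporter HeLa cells over 18 h at 37C. Fluorescence was read after 2 h with the B/G FRET substrate at room temperature.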

A short description of test [11]: qHTS assay to identify small molecule antagonists of the glucocorticoid receptor (GR) signaling pathway - cell viability counter screen (AID 720693). Note: nearly all actives have a fitted effect of over 55% in size.
The nature of test [12]: qHTS assay for identifying genotoxic compounds that show differential cytotoxicity against isogenic chicken DT40 cell lines with known DNA damage response pathways - wild type cell line (AID 743012). Note: nearly all actives have a fitted effect of over 60% in size. Note: potency is the fitted concentration of half-maximal effect. The method in brief: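 Viability by ATP luminescence (CellTiter-Glo, 30 min RT) after 40 h compound treatment at 37 C/5% CO2, using 300 parental DNA repair-proficient DT40 cells per well.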

A short description of test [13]: qHTS assay for identifying genotoxic compounds that show differential cytotoxicity against isogenic chicken DT40 cell lines with known DNA damage response pathways - Rev3 mutant cell line (AID 743014). Note: nearly all actives have a fitted effect of over 55% in size. Note: potency is the fitted concentration of half-maximal effect.
Test [14] in a line: qHTS assay for identifying genotoxic compounds that show differential cytotoxicity against isogenic chicken DT40 cell lines with known DNA damage response pathways - Rad54/Ku70 mutant cell line (AID 743015). Note: nearly all actives have a fitted effect of over 60% in size. Note: potency is the fitted concentration of half-maximal effect.
Test [15] can be described thus: qHTS assay to identify small molecule antagonists of the androgen receptor (AR) signaling pathway - cell viability counter screen (AID 743033; note: nearly all actives have a fitted effect of over 45% in size).
Test [16] is described as follows: qHTS assay to identify small molecule antagonists of the androgen receptor (AR) signaling pathway using the MDA cell line - cell viability counter screen (AID 743041; note: nearly all actives have a fitted effect of over 45% in size). A digest of the protocol: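 Using the breast carcinoma line MDA-kb2 AR-luc, test chemicals were co-incubated with R1881 for 16 h; CellTiter-Fluor reagent, added at 15.5 h, provided a fluorescence measure of live cells.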

Test [17] deals with Androgen receptor (Homo sapiens) (UniProt P10275). Briefly: qHTS assay to identify small molecule antagonists of the androgen receptor (AR) signaling pathway (AID 743035; active = well fitted inhibition curve with a large enough effect in the signal ratio in the repeat runs, not every such curve was filed as active; the % refers to the signal ratio). The method in brief: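 Antagonist mode: AR-bla HEK293 cells co-treated with test compounds and agonist R1881 for 16 h at 37C, 5% CO2. Beta-lactamase activity read as FRET fluorescence after 2 h room-temperature substrate loading.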
Chain of Androgen receptor (Homo sapiens) (P10275 whole entry, looked up): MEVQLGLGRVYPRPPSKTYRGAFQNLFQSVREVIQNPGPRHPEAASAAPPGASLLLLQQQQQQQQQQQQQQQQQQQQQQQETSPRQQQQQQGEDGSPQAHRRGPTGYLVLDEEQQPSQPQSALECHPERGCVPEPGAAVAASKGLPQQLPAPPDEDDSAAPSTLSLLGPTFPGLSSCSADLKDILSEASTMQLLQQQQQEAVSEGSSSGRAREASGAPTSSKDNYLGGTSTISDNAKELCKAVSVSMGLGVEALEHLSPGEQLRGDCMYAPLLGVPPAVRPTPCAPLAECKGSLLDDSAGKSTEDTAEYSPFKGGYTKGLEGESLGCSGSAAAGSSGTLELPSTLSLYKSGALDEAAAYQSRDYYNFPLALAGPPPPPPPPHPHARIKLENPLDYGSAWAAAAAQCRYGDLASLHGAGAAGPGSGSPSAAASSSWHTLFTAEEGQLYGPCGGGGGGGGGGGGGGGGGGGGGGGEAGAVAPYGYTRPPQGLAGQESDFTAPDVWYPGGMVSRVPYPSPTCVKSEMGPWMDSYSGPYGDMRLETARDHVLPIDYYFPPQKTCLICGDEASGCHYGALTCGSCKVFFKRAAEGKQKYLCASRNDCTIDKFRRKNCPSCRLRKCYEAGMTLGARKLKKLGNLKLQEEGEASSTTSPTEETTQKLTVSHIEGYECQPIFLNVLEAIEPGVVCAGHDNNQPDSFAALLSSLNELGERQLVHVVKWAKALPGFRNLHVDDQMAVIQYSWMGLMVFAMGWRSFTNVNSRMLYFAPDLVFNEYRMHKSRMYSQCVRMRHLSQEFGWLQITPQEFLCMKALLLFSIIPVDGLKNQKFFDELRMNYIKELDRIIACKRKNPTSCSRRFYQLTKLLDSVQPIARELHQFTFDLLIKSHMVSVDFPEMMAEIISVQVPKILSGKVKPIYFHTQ

Test [18] has the same target. Put plainly: qHTS assay to identify small molecule agonists of the androgen receptor (AR) signaling pathway (AID 743036; active = well fitted activation curve with a large enough effect in the signal ratio in the repeat runs, with a control signal flat, not every such curve was filed as active; the % refers to the signal ratio). A digest of the protocol: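 Quantitative HTS of the Tox21 10K library in HEK293 cells bearing a stably integrated UAS-controlled beta-lactamase reporter. Compound exposure lasted 16 h at 37C. Reporter activity was detected by FRET substrate fluorescence after 2 h at room temperature.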

The target is the same in test [19]. Briefly: qHTS assay to identify small molecule agonists of the androgen receptor (AR) signaling pathway using the MDA cell line (AID 743040; note: nearly all actives have a fitted effect of over 20% in size). A digest of the protocol: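 Stable MMTV-luciferase reporter in MDA-kb2 cells; note the promoter carries GR as well as AR response elements. 16 h compound treatment, 37C, 0% CO2; ONE-Glo luminescence endpoint.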
Test [20] can be described thus: qHTS assay to identify small molecule antagonists of the thyroid receptor (TR) signaling pathway - cell viability counter screen (AID 743064). Note: nearly all actives have a fitted effect of over 50% in size. The method in brief: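 Rat GH3 pituitary tumor cells stably expressing two TR response elements driving luciferase were plated, rested 4 h, then dosed with library compounds and T3 (1 nM final). After 23.5 h at 37 °C, CellTiter-Fluor was added for 30 min and fluorescence recorded.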

Each structure is given as a SMILES string. Several values for one entry are separate records, joined by “and”; a condition that tells them apart may be missing. Equal entries are not always repeated. Results filed as inconclusive are left out. A structure can be active in one record and inactive in another. Activity calls are given as the source filed them. Unless noted, calls come from the whole dose curve; as a rule, active = well fitted curve in the direction sought with a large enough effect in the repeat runs; inconclusive = weak or mixed curves; inactive = no such curve, though single readings can be large; an effect the other way counts as inactive or inconclusive.

Chain of Glucocorticoid receptor (Homo sapiens) (P04150 whole entry, looked up): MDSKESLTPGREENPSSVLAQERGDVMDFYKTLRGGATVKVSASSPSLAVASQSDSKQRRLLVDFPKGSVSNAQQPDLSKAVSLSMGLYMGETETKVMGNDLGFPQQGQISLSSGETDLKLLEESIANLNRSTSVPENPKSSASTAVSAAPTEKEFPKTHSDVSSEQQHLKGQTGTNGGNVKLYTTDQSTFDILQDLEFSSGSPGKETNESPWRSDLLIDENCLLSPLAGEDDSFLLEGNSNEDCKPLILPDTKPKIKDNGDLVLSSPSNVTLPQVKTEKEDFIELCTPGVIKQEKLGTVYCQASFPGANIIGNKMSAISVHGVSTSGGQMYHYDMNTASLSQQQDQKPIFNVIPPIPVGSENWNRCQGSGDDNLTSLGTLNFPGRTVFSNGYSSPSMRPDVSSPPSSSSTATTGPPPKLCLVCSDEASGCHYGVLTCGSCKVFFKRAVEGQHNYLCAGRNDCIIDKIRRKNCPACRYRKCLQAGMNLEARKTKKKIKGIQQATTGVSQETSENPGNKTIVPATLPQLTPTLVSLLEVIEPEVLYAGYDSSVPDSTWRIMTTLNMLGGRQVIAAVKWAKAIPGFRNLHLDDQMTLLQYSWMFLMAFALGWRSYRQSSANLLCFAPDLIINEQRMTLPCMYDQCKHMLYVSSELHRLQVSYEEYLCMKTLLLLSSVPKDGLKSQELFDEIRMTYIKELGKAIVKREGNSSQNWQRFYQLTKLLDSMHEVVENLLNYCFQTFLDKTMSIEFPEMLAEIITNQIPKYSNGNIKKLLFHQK

Take `COc1c2occc2cc2ccc(=O)oc12`: the molecule was called inactive in test [1], in test [2], in [3], in test [4], in test [5] and in test [6]. Moreover, the molecule was called inactive in test [7], in test [8], in test [10] and in test [15]. Further, the Potency entry in test [9], in [11], in [12], in test [13], in [14] and in test [16] was “inactive” each time.

In the case of `Cc1ccccc1C(OCCN(C)C)c1ccccc1` (centres undefined), the outcome in [1], in test [2], in test [3], in test [4], in [5] and in [6] was inactive. Further, the result in [7], in [8] and in [15] was inactive. For the same molecule, the Potency result in [9], in test [11] and in test [16] was “inactive” each time. Also, the Potency entry in [13] was “inactive and 61.1 µM (active) and 54.5 µM (active)”; in test [14] it was “inactive and 61.1 µM (active) and 68.6 µM (active)”.

On to `Nc1ccc(C(=O)O)cc1`, for which the molecule was called inactive in test [1], in [2], in [3], in test [4], in test [5] and in test [6]. Also, the molecule was classed as inactive in test [8], in [10] and in test [15]. Also, the Potency result in [9], in test [11], in test [12], in test [13], in test [14] and in test [16] was “inactive” each time.

For the molecule `Cc1ccc(O)cc1`, the outcome in test [1], in [2], in [3], in test [4], in test [5] and in [6] was inactive. Besides, the result in test [7], in test [8], in test [10], in test [15], in [17] and in test [18] was inactive. Also, the Potency entry in [9], in test [11], in [12], in [13], in [14] and in test [19] was “inactive” throughout. Further, the Potency entry in test [16] and in [20] was “inactive” each time.

Consider `Cc1cc(=O)[nH]c(=S)[nH]1`, for which the molecule was classed as inactive in [1], in [2], in test [3], in test [4], in test [5] and in test [6]. The call in [7], in [8], in test [10] and in test [15] was inactive. The Potency in test [9] was 23.9 µM (active) and inactive. The Potency entry in [11], in test [12], in test [13], in test [14], in test [16] and in test [20] was “inactive” in each case.

With `CC(C)(Oc1ccc(C2CC2(Cl)Cl)cc1)C(=O)O` (centres undefined), the call in [1], in [2], in test [3], in test [4], in [5] and in test [6] was inactive. Also, the outcome in test [8], in test [10], in test [15], in test [17] and in [18] was inactive. Also, the Potency entry in [9], in test [11], in test [12], in test [13], in test [14] and in test [19] was “inactive” throughout. In addition, the Potency result in test [16] and in test [20] was “inactive” in each case.

For `O=C(O)C(=O)O`, the molecule was called inactive in test [1], in [2], in test [3], in test [4], in test [5] and in test [6]. Besides, the call in test [7], in test [8], in [10] and in [15] was inactive. The Potency entry in test [9], in test [11], in [12], in test [13], in [14] and in test [16] was “inactive” throughout. Moreover, the Potency result in [20] is “inactive”.

Take `O=C(c1ccccc1)c1ccccc1`: the result in test [1], in test [2], in test [3], in [4], in test [5] and in test [6] was inactive. Also, the molecule was classed as inactive in test [7], in test [8], in test [10], in test [15], in test [17] and in test [18]. Further, the Potency result in test [9], in [11], in test [16] and in test [20] was “inactive” throughout.

With `C1N2CN3CN1CN(C2)C3`, the call in test [1], in [2], in test [3], in test [4], in [5] and in test [6] was inactive. Besides, the molecule was classed as inactive in test [7], in [8], in test [15], in test [17] and in [18]. Further, the Potency entry in test [11], in test [12], in [13], in test [14], in test [19] and in [16] was “inactive” each time. Further, the Potency entry in test [20] is “inactive”.

For the molecule `CCCCOC(=O)CC(CC(=O)OCCCC)(OC(C)=O)C(=O)OCCCC`, the call in [1], in test [2], in [3], in test [4], in [5] and in test [6] was inactive. For the same molecule, the outcome in [7], in test [8], in test [10] and in [15] was inactive. In addition, the Potency result in test [9], in test [11], in [13], in test [16] and in test [20] was “inactive” throughout. For the same molecule, in test [14], the Potency entry was “inactive and 54.5 µM (active)”.

As to `NS(=O)(=O)c1cc(C(=O)O)c(NCc2ccco2)cc1Cl`, the molecule was classed as inactive in [1], in test [2], in test [3], in [4], in test [5] and in [6]. For the same molecule, the outcome in [7], in [8] and in test [15] was inactive. For the same molecule, the Potency result in test [11], in test [12], in test [13], in test [14], in test [16] and in test [20] was “inactive” in each case.

For `CC(=O)OCC(COC(C)=O)OC(C)=O`, the molecule was called inactive in [1], in test [2], in [3], in [4], in test [5] and in test [6]. Besides, the result in test [7], in [8], in test [10] and in test [15] was inactive. Also, the Potency result in test [9], in [11], in test [12], in test [13], in [14] and in test [16] was “inactive” throughout. Besides, the Potency entry in [20] was “inactive”.

Regarding `C/C=C/c1ccc(OC)cc1`, the outcome in test [1], in test [2], in test [3], in test [4], in [5] and in test [6] was inactive. Moreover, the result in test [7], in test [8] and in test [15] was inactive. Further, the Potency entry in test [11], in test [12], in test [13], in [14], in [16] and in [20] was “inactive” throughout.

Regarding `CCCCCCCCCCCCCCCC(=O)O`, the call in [1], in [2], in test [3], in test [4], in test [5] and in test [6] was inactive. The result in test [7], in test [8], in [10] and in test [15] was inactive. The Potency result in test [9], in test [11], in test [13], in test [14], in test [16] and in test [20] was “inactive” in each case. The Potency in test [12] is 11.9 µM (active) and inactive.

As to `NNC(=O)c1ccncc1`, the call in [1], in test [2], in test [3], in [4], in test [5] and in test [6] was inactive. Further, the molecule was called inactive in [7], in [8], in test [10] and in [15]. For the same molecule, the Potency result in test [9], in test [11], in test [12], in test [13], in [14] and in [16] was “inactive” in each case. The Potency entry in test [20] was “inactive”.
